# PNC assembly inh: High Content Assay for Compounds that inhibit the Assembly of the Perinucleolar Compartment | PC3M PTB-GFP, PNC prevalence imaging, 16 h; hits give low values | activity change (PNC), negative = inhibition, % at 10 µM | 140,000 compounds, 3.1% hits | AID 2417, 2010;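 active = readout at or below -70, meaning at least 70% loss of cells showing the perinucleolar compartment, a nuclear body marking cancer cells; inconclusive = readout between -30 and a set limit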;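 note: plate controls were DMSO wells for no effect and camptothecin positive control wells for full effect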
#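 Compounds are pinned in duplicate onto adhered PC3M cells stably expressing GFP-tagged PTB and incubated 16 h at 37 C. Cells are then fixed, nuclei stained with Hoechst, and PNC-positive cells counted.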
# IMPase inh: qHTS Assay for Identifying the Cell-Membrane Permeable IMPase Inhibitors | AID 901, 2007 | inhibition (IP1 accumulation), % at 46.1 µM | CHO-M1 cells, IP1 accumulation, HTRF TR-FRET ratio | Inositol monophosphatase 1 (Rattus norvegicus), P97697 | 120,000 tested, under 10 active; active = well fitted curve in the direction sought with a large enough effect in the signal ratio, not every such curve was filed as active; inconclusive = small, poorly fitted or top-dose-only effect, or a change in a side signal; inactive = no such curve, though single readings can be large or run the other way; the % refers to the signal ratio;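 note: cells stimulated with carbachol in lithium chloride buffer; plate controls were DMSO basal wells for no effect and reference inhibitor wells for full effect; higher means more IMPase inhibition seen as more IP1 and lower FRET ratio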
# Target sequence (P97697 whole entry, looked up): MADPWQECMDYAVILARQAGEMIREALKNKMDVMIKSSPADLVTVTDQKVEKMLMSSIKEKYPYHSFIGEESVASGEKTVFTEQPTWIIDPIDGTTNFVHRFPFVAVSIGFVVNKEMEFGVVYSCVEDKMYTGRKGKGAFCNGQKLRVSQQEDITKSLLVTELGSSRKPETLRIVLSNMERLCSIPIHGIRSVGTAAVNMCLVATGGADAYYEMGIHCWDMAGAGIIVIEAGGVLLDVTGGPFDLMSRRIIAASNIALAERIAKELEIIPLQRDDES
#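 In this qHTS, compounds (final up to 46 uM) act on CHO-M1 cells that are then activated through the M1 receptor with carbachol, in pH 7.4 buffer containing 50 mM LiCl, for 30 min. IP1 accumulation is quantified by the IP-One immunoassay.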
# HPGD inh: qHTS Assay for Inhibitors of HPGD (15-Hydroxyprostaglandin Dehydrogenase). 150,000 compounds, 4.3% hits. purified HPGD, NADH fluorescence kinetic, PGE2 substrate. Potency, µM, for inactives: at the top dose activity change, negative = inhibition, hits mostly inhibitors. 15-hydroxyprostaglandin dehydrogenase [NAD(+)] (Homo sapiens), P15428; note: potency is the fitted concentration of half-maximal effect
# Target sequence (P15428 whole entry, looked up): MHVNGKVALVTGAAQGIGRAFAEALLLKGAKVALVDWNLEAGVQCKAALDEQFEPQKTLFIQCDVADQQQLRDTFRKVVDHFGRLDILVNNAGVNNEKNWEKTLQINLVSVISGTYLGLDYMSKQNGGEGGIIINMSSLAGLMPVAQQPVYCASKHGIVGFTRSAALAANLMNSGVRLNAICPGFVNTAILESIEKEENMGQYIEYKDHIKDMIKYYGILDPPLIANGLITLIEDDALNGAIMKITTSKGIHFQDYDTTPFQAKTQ
#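 20 nM HPGD preincubated 15 min at room temperature with compound in 50 mM Tris-HCl pH 8, 0.01% Tween 20. Started with 1 mM NAD+ and 30 uM prostaglandin E2; NADH fluorescence (360/450 nm) read 5 times over 30-s intervals, last minus first.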
# ALDH1A1 inh: qHTS Assay for Inhibitors of Aldehyde Dehydrogenase 1 (ALDH1A1) | AID 1030, 2008 | Aldehyde dehydrogenase 1A1 (Homo sapiens), P00352 | Potency, µM (titrated, usually from 75.3 µM), for inactives: at the top dose activity, negative = inhibition, actives largely listed as inhibitors | 220,000 compounds, 7.3% hits | Purified ALDH1A1, NADH fluorescence, propionaldehyde substrate;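 note: potency is the fitted concentration of half-maximal effect; plate controls were no enzyme wells and a reference inhibitor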
# IMPase Li inh: qHTS Assay for Identifying the Cell-Membrane Permeable IMPase Inhibitors: Potentiation with Lithium; CHO-M1 cells, IP1 TR-FRET (IP-One), carbachol + lithium; Potency, µM (top dose mostly 59.4 µM), for inactives: at the highest dose activity, negative = IMPase inhibition, most hits filed as inhibitors; 210,000 compounds, 0.35% hits; active = well fitted curve in the direction sought with a large enough effect; inconclusive = small, poorly fitted or top-dose-only effect, or another doubt; inactive = no such curve, though single readings can be large; an effect the other way counts as inactive or inconclusive;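 note: IP1 builds up when IMPase is blocked and the TR-FRET signal falls; potency is the fitted concentration of half-maximal effect; plate controls were basal vehicle for no effect and high inhibitor control for full effect; nearly all actives have a fitted effect of over 50% in size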
#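 Concentration–response in CHO-M1 cells, lithium-potentiated; 30 min at 37C. IP1 detected by competitive TR-FRET after 10 min lysis at RT. Hill-fitted AC50.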
# NPSR antagonist: qHTS Assay for Antagonists of the Neuropeptide S Receptor: cAMP Signal Transduction | 220,000 compounds, 1% hits | Potency, µM (highest dose often 38.3 µM), for the others: at the top dose activity change, negative = inhibition, usual class: inhibitors | Q6W5P4 | AID 1461, 2008 | CHO-NPSR cells, cAMP TR-FRET, antagonist mode; active = well fitted curve in the direction sought with a large enough effect; inconclusive = small, poorly fitted or top-dose-only effect, or another doubt; inactive = no such curve, though single readings can be large; an effect the other way counts as inactive or inconclusive; note: potency is the fitted concentration of half-maximal effect; nearly all actives have a fitted effect of over 50% in size
# * marks the source's active call; other numbers are inactive results; ? = inconclusive; nt = not tested or not shown; [ ] = another dose, or the depositor's remark. In the library only some 11% were active in any assay of this set; here they are far more common. Unless noted, calls come from the whole dose curve; as a rule, active = well fitted inhibition curve with a large enough effect (not every such curve was filed as active); inconclusive = small, poorly fitted or top-dose-only effect, or another doubt; inactive = no such curve, though single readings can be large or run the other way. Unless noted, % is set by controls: 0 for no effect and ±100 for the full control effect.
SMILES,PNC assembly inh,IMPase inh,HPGD inh,ALDH1A1 inh,IMPase Li inh,NPSR antagonist
O=C(c1cc(F)ccc1F)C1CCCN(C(=O)c2ccc(F)cc2Cl)C1 (stereo not given),nt,nt,nt,?,14.5%,18.0%
O=S(=O)(NCc1ccccc1F)c1cccc(S(=O)(=O)N2CCOCC2)c1,nt,nt,nt,15.3%,28.4%,-9.8%
Cc1ccc(S(=O)(=O)N/N=C\c2ccc([N+](=O)[O-])o2)cc1,-112.1*,0.1,-19.2%,?,2.3%,9.2%[46.1 µM]
CCCCNC(=O)Cn1cnc2sc(C(=O)OCC)c(C)c2c1=O,1.5,-0.5,-5.5%,6.0%,-3.6%[38.3 µM],-1.0%[46.1 µM]
COc1cc2[nH]c(=S)n(C3CC3)c(=O)c2cc1OC,nt,nt,nt,28.2µM*,2.7%,1.8%
O=C(CSc1nnc(-c2ccc(F)cc2)o1)Nc1ccc(S(=O)(=O)N2CCCC2)cc1,3.9,4.2,-10.5%,15.8µM*,-5.4%[38.3 µM],-27.3%[46.1 µM]
CCCN1C(=O)C(Cc2nc3ccccc3c(=O)n2-c2ccccc2)c2ccccc21 (stereo not given),41.7,nt,-1.7%,8.91µM*,4.6%,-39.9%
COC(=O)c1ccccc1CCC(C)=O,-10.2,-11.6,-11.2%,?,-14.0%[38.3 µM],16.9%[46.1 µM]
CCN1C(=O)c2ccc(C(=O)Nc3nccs3)cc2C1=O,?,-1.0,-8.4%,4.47µM*,33.1%[38.3 µM],4.7%[46.1 µM]
CC(C)CN(CC(C)C)C1=N/C(=C\c2ccco2)C(=O)N1c1ccccc1,48.5,4.9,?,12.6µM*,13.4%[38.3 µM],?
Cc1nnc(Nc2ccc3c(c2)OCO3)c2ccccc12,15.1,16.4,-15.7%,4.7%,2.0%[38.3 µM],-23.4%[46.1 µM]
O=C(COC(=O)C12CC3CC(CC(O)(C3)C1)C2)NCCc1ccc(Cl)cc1,nt,nt,nt,0.2%,1.2%,8.0%
CC1SC(c2ccc(Cl)cc2Cl)NC1=O (stereo not given),25.2,-12.3,-1.8%,9.7%,-4.7%,6.3%[46.1 µM]
O=C(CC1S/C(=N/N=C/c2cccnc2)NC1=O)Nc1ccccc1 (stereo not given),nt,nt,nt,17.4%,-1.6%,-21.0%
CC1(C)CC(=O)C(=Cc2cn(-c3ccccc3)nc2-c2ccc(Cl)cc2)C(=O)C1,19.8,-22.9,1.12µM*,?,-21.5%[38.3 µM],?
Cc1noc(C)c1S(=O)(=O)N1CCN(C(c2ccccc2)c2ccc(Cl)cc2)CC1 (stereo not given),-89.9*,0.3,-8.0%,?,18.0%[38.3 µM],-26.3%[46.1 µM]
CN(C)c1ccc(/C=C/c2ccc3ccccc3[n+]2C)cc1,4.8,?,-1.5%,-14.5%,74.7%,3.16µM*
O=C(O)CC1Sc2ccccc2NC1=O (stereo not given),17.0,9.0,-12.1%,-13.3%,-3.7%[38.3 µM],2.6%[46.1 µM]
CCOc1ccc(-n2nnnc2-c2nc3ccccc3s2)cc1,-21.4,nt,11.5%,-13.5%,?,?
CC1CCCCN1C(=O)CSc1nnc(-c2ccco2)n1CC1CCCO1 (stereo not given),9.0,-18.8,-10.6%,?,5.6%[38.3 µM],9.6%[46.1 µM]
O=C(O)CCc1nc2ccccc2c(=O)[nH]1,nt,nt,nt,0.5%,nt,-9.3%
COc1cc(C(C)=O)ccc1Oc1ncnc2c1cnn2-c1ccc(F)cc1,?,6.2,15.8µM*,-8.6%,?,-1.8%[46.1 µM]
CCOc1ccc(N(CC(=O)Nc2ccccc2C)S(=O)(=O)c2c(C)[nH]c(=O)[nH]c2=O)cc1,nt,nt,nt,nt,nt,14.2%
Oc1ccc(C2=Nn3c(nnc3-c3ccco3)SC2)cc1O,?,17.3,14.1µM*,8.91µM*,61.3%,?
CCOC(=O)C1CCCN(c2cc(C)nc3cc(-c4ccc(Cl)cc4)nn23)C1 (stereo not given),-100.0*,1.9,?,?,15.0%,-12.4%[46.1 µM]
COC(=O)c1cccc(-n2c(C)cc(C=O)c2C)c1,5.4,nt,-13.0%,7.94µM*,-7.0%,13.0%

# Source: PubChem BioAssay (National Center for Advancing Translational Sciences (NCATS))
